In PubChem BioAssay (NCI) one finds growth inhibition data, which are given here for 21 compounds.

Compounds without any hit were thinned out: in the full panel of roughly 79,000, 15% have a hit. Unmarked numbers belong to inactive results. Calls of active or inactive are those of the source. Cut-off read from the data, not from the text of the source: active = growth inhibition above about 70%; inactive = the rest.

Assay [1] is described as follows: NCI Yeast Anticancer Drug Screen. Data for the rad50 strain (AID 155).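 Note: 0% = growth of vehicle-only cultures of the same strain.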 To be noted: S. cerevisiae rad50 strain growth inhibition; at 50.0 µM; hits give high values. The essentials: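 Growth of the mutant yeast was measured after compound exposure and referenced to vehicle-treated cultures.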
Assay [2] in a line: NCI Yeast Anticancer Drug Screen. Data for the mec2-1 strain (AID 157). To be noted: S. cerevisiae mec2-1 strain, at 50.0 µM, hits give high values. The procedure, abridged:
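Vehicle-treated cultures served as reference for growth inhibition of compound-exposed mec2-1 yeast.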

Assay [3] in a line: NCI Yeast Anticancer Drug Screen. Data for the sgs1 mgt1 strain (AID 161).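 Note: 0% = growth of cultures given vehicle only.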 To be noted: S. cerevisiae sgs1 mgt1 strain, at 50.0 µM, hits give high values. The procedure, abridged:
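Read-out: growth inhibition vs vehicle controls. Cells: mutant yeast strain deficient in DNA damage repair.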

Assay [4] can be described thus: NCI Yeast Anticancer Drug Screen. Data for the cln2 rad14 strain (AID 165).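 Note: 0% = growth equal to vehicle treated cultures.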 To be noted: S. cerevisiae cln2 rad14 strain, at 50.0 µM, hits give high values. The essentials: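 Each compound was tested on cln2 rad14 yeast. Inhibition of growth was calculated against vehicle-exposed controls.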
A short description of assay [5]: NCI Yeast Anticancer Drug Screen. Data for the bub3 strain (AID 167). Particulars: S. cerevisiae bub3 mutant strain, at 50.0 µM, hits give high values. The procedure, abridged: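 Whole-cell yeast assay. The mutant strain was incubated with compounds, and growth inhibition was determined by comparison with vehicle-treated cells.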
A short description of assay [6]: NCI Yeast Anticancer Drug Screen. Data for the mlh1 rad18 strain (AID 175). Particulars: S. cerevisiae mlh1 rad18 strain growth inhibition; at 50.0 µM; hits give high values. The procedure, abridged: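 Vehicle-treated cultures served as the reference for growth inhibition in a yeast strain carrying DNA damage repair alterations exposed to each compound.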

With `O=C(/C=C/c1cccc(O)c1)c1ccccc1`, the growth inhibition was 29.4% in assay [1]; 8.25% in assay [2]; 38.4% in assay [3]; 59.8% in assay [4]; -5.6% in assay [5]; 92% (active) in assay [6].

Take `O=[N+]([O-])c1ccc(/C=N/Nc2cnnc(Cl)c2Cl)cc1`: the growth inhibition in assay [1] is -0.6%; in assay [2] it was 1.75%; in assay [3], -1.95%; in assay [4], -33%; in assay [5] it was 2.45%; in assay [6] it was 1.65%.

Consider `CC(=O)OC1COC(n2c(O)c(N=NC(N)=S)c3cc(Br)ccc32)C(OC(C)=O)C1OC(C)=O` (stereo unspecified), for which the growth inhibition in assay [1] is 41.1%; in assay [2] it was 8.2%; in assay [3] it was 46.2%; in assay [4], -34.2%; in assay [5], 27.1%; in assay [6], 31.1%.

On to `c1ccc(-c2nc3ccccc3nc2SCc2cccnc2)cc1`, for which the growth inhibition in assay [1] was 14.4%; in assay [2], -18.1%; in assay [3], -19.7%; in assay [4], -18.2%; in assay [5], -30.8%; in assay [6], -9.8%.

Regarding `CCN(CC)CC1(CC)COC(c2ccccc2)(c2ccccc2)OC1`, the growth inhibition in assay [1] was -3.3%; in assay [2], -21.4%; in assay [3] it was -18.6%; in assay [4], -26.3%; in assay [5], -14.2%; in assay [6], -34.5%.

Turning to `Cc1cc2c(C)nn(Cc3ccccc3Cl)c2c(C#N)c1C`, the growth inhibition in assay [1] was 32.5%; in assay [2], -1.6%; in assay [3] it was 43%; in assay [4], 23.9%; in assay [5] it was 26.9%; in assay [6], 44.4%.

Consider `COc1ccc(C(=O)/C=C/c2ccc(OCC(=N)N)cc2)cc1`, for which the growth inhibition in assay [1] was -31.1%; in assay [2], -38.6%; in assay [3], -18.8%; in assay [4] it was -27.4%; in assay [5], -15.8%; in assay [6] it was -23.6%.

For the compound `CC1(C)N=C(c2ccccc2)SC1(C)C`, the growth inhibition in assay [1] was -13.6%; in assay [2], -12.2%; in assay [3] it was -21.8%; in assay [4], -49.4%; in assay [5], 1.65%; in assay [6], -36.5%.

Turning to `O=[N+]([O-])c1ccc(-c2cc[cH-]c2)cc1.[Fe+2].c1cc[cH-]c1`, the growth inhibition in assay [1] was -4.4%; in assay [2], 14.2%; in assay [3] it was 13.8%; in assay [4], 3.4%; in assay [5] it was 17.8%; in assay [6] it was -0.75%.

As to `Cc1cc(C)nc(C)c1`, the growth inhibition is -22.2% in assay [1]; -15.1% in assay [2]; -14.2% in assay [3]; -11.1% in assay [4]; -3.4% in assay [5]; 23.9% in assay [6].

Regarding `O=C(/C=C/c1ccccc1)NCCC1(O)C(=O)Nc2ccccc21` (stereo unspecified), the growth inhibition in assay [1] is -8%; in assay [2], -17.2%; in assay [3], 3.05%; in assay [4], 8.35%; in assay [5], -10.5%; in assay [6], -15.5%.

Take `COc1cccc(-c2nc(SCC(N)=O)[nH]c(=O)c2C#N)c1`: the growth inhibition was 6.25% in assay [1]; 1.8% in assay [2]; 13.5% in assay [3]; 12% in assay [4]; 17.5% in assay [5]; 14.2% in assay [6].

In the case of `CCOc1ccccc1NC(=O)CC(=O)N1N=C(C)C(N=Nc2ccccc2C(=O)O)C1=O` (stereo unspecified), the growth inhibition is 18.1% in assay [1]; 3.5% in assay [2]; 1.6% in assay [3]; -2.3% in assay [4]; -3.35% in assay [5]; 17.6% in assay [6].

For the compound `CC(=O)Oc1ccc2ccccc2c1CN(C(C)=O)c1ccc(C)cc1`, the growth inhibition is -7.45% in assay [1]; -22.7% in assay [2]; -10.1% in assay [3]; -19.4% in assay [4]; 1.7% in assay [5]; -28.4% in assay [6].

On to `CC1CN=C(c2ccccn2)C(c2ccccn2)=N1` (stereo unspecified), for which the growth inhibition in assay [1] was 4.85%; in assay [2], 6.6%; in assay [3] it was 14.5%; in assay [4], -1.1%; in assay [5], 17.4%; in assay [6] it was 10.2%.

In the case of `COc1cc(C)cc(C(=O)C2=NNCC2c2ccccc2)c1O` (stereo unspecified), the growth inhibition in assay [1] is 23.1%; in assay [2] it was 19.4%; in assay [3] it was 26.8%; in assay [4] it was 10.9%; in assay [5], 17.1%; in assay [6], 16.2%.

For `COc1ccc(-c2nnc(-c3ccc(OC)cc3)o2)cc1`, the growth inhibition was 20.1% in assay [1]; -2.85% in assay [2]; 16.5% in assay [3]; 0.2% in assay [4]; 1.15% in assay [5]; -7.95% in assay [6].

Turning to `OC1c2cc(Br)ccc2-c2c(F)cc(Br)cc21` (stereo unspecified), the growth inhibition in assay [1] is 4.9%; in assay [2], -6.75%; in assay [3] it was -5.3%; in assay [4], 4.65%; in assay [5] it was 1.9%; in assay [6], -10.9%.

Consider `Cc1ccc(N=Nc2c(C)nn(C(=S)S)c2C)cc1`, for which the growth inhibition in assay [1] is 71.9% (active); in assay [2] it was 39.4%; in assay [3], 90% (active); in assay [4] it was 35.8%; in assay [5], 83.3% (active); in assay [6] it was 96.2% (active).

For the compound `CCN(CC)c1ccc(-c2c3ccccc3nc3ccccc23)cc1`, the growth inhibition in assay [1] was -5.05%; in assay [2], -7.75%; in assay [3], 7.45%; in assay [4], -12.4%; in assay [5], -17.1%; in assay [6] it was -3.5%.

For `NC(=O)c1cccc2c1OCO2`, the growth inhibition in assay [1] was -8.75%; in assay [2], 9.7%; in assay [3] it was -7.35%; in assay [4], -10.6%; in assay [5], -0.6%; in assay [6] it was -5.25%.
